Hit rate of the full screen: of about 310,000 compounds, about 1,200 (0.39%) were called active. The rule behind the calls is not given here. A selection follows. Measured potencies and affinities stand elsewhere.
target: Large T antigen (Simian virus 40) (UniProt P03070); experiment: TAg ATPase/helicase activity blockers – biochemical (AID 1903); conditions: SV40 large T antigen ATPase/helicase inhibition assay; at 20 µM; stronger effect = higher value
Sequence (P03070 whole entry, looked up): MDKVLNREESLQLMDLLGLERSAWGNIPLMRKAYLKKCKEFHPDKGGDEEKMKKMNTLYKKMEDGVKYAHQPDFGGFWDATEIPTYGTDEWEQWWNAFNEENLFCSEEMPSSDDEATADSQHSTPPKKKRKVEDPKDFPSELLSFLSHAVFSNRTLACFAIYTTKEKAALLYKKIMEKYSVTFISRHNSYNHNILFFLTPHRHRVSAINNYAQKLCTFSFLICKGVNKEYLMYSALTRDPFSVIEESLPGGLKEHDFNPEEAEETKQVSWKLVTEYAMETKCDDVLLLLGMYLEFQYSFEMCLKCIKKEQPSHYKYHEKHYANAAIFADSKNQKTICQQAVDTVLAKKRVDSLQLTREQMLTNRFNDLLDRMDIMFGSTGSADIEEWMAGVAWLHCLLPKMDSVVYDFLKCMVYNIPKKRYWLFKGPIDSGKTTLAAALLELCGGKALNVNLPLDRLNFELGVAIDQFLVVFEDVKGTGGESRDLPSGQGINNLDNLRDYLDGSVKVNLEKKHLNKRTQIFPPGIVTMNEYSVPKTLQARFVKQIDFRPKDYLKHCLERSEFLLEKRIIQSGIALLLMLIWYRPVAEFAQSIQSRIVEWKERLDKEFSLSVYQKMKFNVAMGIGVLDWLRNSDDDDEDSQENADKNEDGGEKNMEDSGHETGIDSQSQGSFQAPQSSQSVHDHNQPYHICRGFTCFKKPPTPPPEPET

inhibition, inactive:
CCc1ccc(N(C(=O)CNC(=O)c2ccco2)C(C(=O)NC2CCCC2)c2cccnc2)cc1 (stereo not given) 12.2%
COc1ccc(/C=C2/SC(=S)N(CCCC(=O)Nc3ccc(O)cc3)C2=O)cc1 5.12%
O=C1ON=C(c2ccccc2)/C1=C/c1cccnc1 1.23%
O=C1ON=C(c2ccccc2)/C1=C/c1ccco1 36.5%
COc1cc(/C=C2\C(=O)ON=C2c2ccccc2)cc(Cl)c1O 32.2%
O=C1ON=C(c2ccccc2)/C1=C/c1ccc(O)cc1 48%
O=C1ON=C(c2ccccc2)/C1=C/c1ccccc1 48.5%
COc1cc(/C=C2\C(=O)ON=C2c2ccccc2)cc(OC)c1OC 9.78%
COc1ccc(/C=C2\C(=O)ON=C2c2ccccc2)cc1 72.8%
O=C1ON=C(c2ccc(Cl)cc2)/C1=C/c1ccc(O)cc1 34.8%
CCc1ccc(C(=O)OCC(=O)NCCNC(=O)COC(=O)c2ccc(CC)cc2)cc1 4.49%
CCC(C)[C@H](N)c1cn([C@@H](Cc2ccc(O)cc2)C(=O)N2CCNCC2)nn1 (stereo not given in full) 3.28%
NC(=O)C1CCN(C(=O)Cc2ccc([N+](=O)[O-])cc2)CC1 21.5%
O=C(Nc1cc(F)ccc1F)C1CCN(S(=O)(=O)c2cccc3nonc23)CC1 9.1%
CCCS(=O)(=O)c1c(S(=O)(=O)CCC)c2ccc(C(N)=O)cn2c1C(=O)c1ccc(F)cc1 24%
COCC(C)NC(C(=O)Nc1ccc(Cl)c([N+](=O)[O-])c1)c1ccccc1 (stereo not given) 0.39%
CC1(C)CC(C(=O)NCCC(c2ccccc2)c2ccco2)CCO1 (stereo not given) 3.84%
CC(=O)Nc1nonc1-c1nc2ccccc2n1CCC(C)C -3.72%
CCCCOc1cccc(C(=O)N(Cc2ccccc2)C2CCS(=O)(=O)C2)c1 (stereo not given) -0.72%
CC1CCN(C(=O)N[C@@H](Cc2ccccc2)C(=O)O)CC1 0.13%
O=C1C2C3CCC(O3)C2C(=O)N1c1cccc(O)c1 (stereo not given) -1.61%
COc1cccc(C(=O)Nc2nnc(-c3ccccc3)s2)c1OC 13.1%
O=C(Nc1ccncc1)C1CC(=O)N(c2ccc(F)cc2)C1 (stereo not given) 12.3%
COC(=O)C1=C(C(=O)OC)[C@@H]2N(C)c3ccc(OC)cc3[C@@]23C[C@@H](C(=O)OC)N(C(=O)c2ccco2)C3=N1 27.8%
COc1ccc(/C=C2\C(=O)ON=C2c2ccccc2)cc1OC 53.9%
COc1ccc(/C=C2/C(=O)ON=C2c2ccccc2)cc1OC 12.2%
Cc1ccc(C)c(NC(=S)NC(NC(=O)Cc2ccccc2)C(Cl)(Cl)Cl)c1 (stereo not given) 5.58%
CC1CCCCN1CCCNC(=O)C1CCN(c2nnc(-n3cccc3)s2)CC1 (stereo not given) 6.84%
Cc1ccc(C)n1-c1nnc(N2CCC(C(=O)NCCCN3CC(C)CC(C)C3)CC2)s1 (stereo not given) -2.68%
CCOc1ccc(CCNC(=O)C2CCN(c3nnc(-n4cccc4)s3)CC2)cc1 7.09%
CC1CC(C)CN(CCCNC(=O)C2CCN(c3nnc(-n4cccc4)s3)CC2)C1 (stereo not given) 7.41%
CCN1CCN(CCCNC(=O)C2CCN(c3nnc(-n4cccc4)s3)CC2)CC1 12.4%
CCC1CCCCN1CCCNC(=O)C1CCN(c2nnc(-n3cccc3)s2)CC1 (stereo not given) 8.7%
O=C(NC1CC(=O)N(c2ccc3c(c2)OCCO3)C1)N1CCCCC1 (stereo not given) 11.8%
CCN(CC)S(=O)(=O)c1ccc(S(=O)(=O)N2CCN(CCC#N)CC2)cc1 2.53%
CCCc1nc2ccc(NC(C)=O)cc2c(=O)n1Cc1ccccc1Cl 19.8%
CC1CCCCC1NC(=O)/C(C#N)=C/c1ccc(F)c(F)c1 (stereo not given) -0.71%
CC(=O)N1N=C(c2ccc(NS(C)(=O)=O)cc2)CC1c1ccc2nccnc2c1 (stereo not given) 8.1%
O=C(O)C1CC=CCC1C(=O)NC1CCCCC1 (stereo not given) 20.5%
CCn1ncc([N+](=O)[O-])c1C(=O)n1nc(C)cc1C 18.1%
Cn1cnc([N+](=O)[O-])c1Sc1nnc(-c2cccnc2)n1C 7.52%
Cc1onc(-c2ccccc2Cl)c1C(=O)OCC(=O)Nc1cccc(S(=O)(=O)N2CCOCC2)c1 4.68%
COc1ccc(/C=N/NC(=O)CCn2cnc3ccccc32)cc1 2.3%
COc1ccc(/C=N/NC(=O)CC(=O)N/N=C/c2ccc(OC)cc2)cc1 -38%
O=C(CC(=O)N/N=C/c1ccc(F)cc1)N/N=C/c1ccc(F)cc1 10.6%
O=C(C[n+]1ccccc1)N/N=C/c1ccc(F)cc1 8.34%
O=C(CCn1cnc2ccccc21)N/N=C/c1ccccc1O 14.7%
C/C(=N\NC(=O)c1csc2ccccc12)c1ccc(O)cc1 26.5%
CN(C)c1ccc(/C=N/NC(=O)C[n+]2ccccc2)cc1 17.6%
O=C(N/N=C/c1cccc(O)c1)c1csc2ccccc12 9.57%
CC(C)Cn1cc(C(=O)N2CCN(c3ccccn3)CC2)c2c3ccccc3n(C)c2c1=O 1.5%
COc1nc(NC(=O)c2ccc(F)cc2)nc(OC)c1-c1ccccc1 6.25%
COc1ccc(-c2csc(NC(=O)CN3C(=O)NC4(CCCC4)C3=O)n2)cc1OC 23.8%
CCCOc1ccc(-c2nc(C#N)c(NCC3CCCO3)o2)cc1 (stereo not given) 3.05%
O=C(CSc1nc2ccccc2s1)NCCCN1CCOCC1 -10.3%
COc1ccc(CCC(=O)NC2=NCCS2)cc1OC 13.6%
O=C(Nc1ccc2c(c1)OCCO2)c1ccco1 30.4%
CCOC(=O)CSc1nc2sc3c(c2c(=O)n1C1CCCCC1)CCN(C)C3 24.2%
CCC(NC(=O)c1cc(COc2ccc(Cl)cc2OC)on1)c1ccncc1 (stereo not given) 7.95%
CCn1c(CC(=O)Nc2ccc(C)c(Cl)c2)nnc1SCc1ccc(Cl)c(Cl)c1 2.82%
O=[N+]([O-])c1ccc(Cl)c2c1C1C=CCC1C(c1ccccn1)N2 (stereo not given) 21.7%
CC(C)C1Nc2c(O)cc(Cl)c([N+](=O)[O-])c2C2C=CCC21 (stereo not given) 21.4%
Cc1ccc(CNC(=O)CCC2CCCN(C(=O)c3ccc4c(c3)OCO4)C2)o1 (stereo not given) 12.7%
N#Cc1cnc(Nc2ccc(F)cc2)nc1N 7.13%
CNc1nc(Nc2ccc(Br)cc2)nc(N)c1[N+](=O)[O-] 9.77%
C[C@H](CCC(=O)O)[C@H]1CC[C@H]2[C@@H]3CC[C@@H]4C[C@H](O)CC[C@]4(C)[C@H]3C[C@H](O)[C@]12C 12.7%
C[C@H](CCC(=O)O)[C@H]1CC[C@H]2[C@@H]3[C@H](O)C[C@@H]4C[C@H](O)CC[C@]4(C)[C@H]3CC[C@]12C 19.2%
Cc1nsc2nc3c(F)c(F)c(F)c(F)c3cc12 16.9%
Cc1c(/C=N/NC(N)=O)c2ccccn2c1C(=O)c1ccncc1 15%
COc1ccc(/C=C/C(=O)OCC(=O)Nc2ccc(S(N)(=O)=O)cc2)cc1OC 5.77%
CCCCOc1ccc(/C=C/C(=O)OCC(=O)N2CC(=O)Nc3ccccc32)cc1OCC 14.1%
COc1ccc(/C=C/C(=O)OCC(=O)N2CC(=O)Nc3ccccc32)cc1 1.89%
COc1cc(/C=C/C(=O)OCC(=O)Nc2ccc(S(=O)(=O)N3CCCC3)cc2)ccc1O 24.6%
Cc1cc(C(=O)NCCC(c2ccccc2)c2ccccc2)c(C)o1 8.32%
CC1(C)Cc2cccc(Oc3cc(NN4CCCCC4)c([N+](=O)[O-])cc3[N+](=O)[O-])c2O1 1.3%
Cc1nn(C(C)C(=O)NCC2CCCO2)c(=O)c2cc3occc3n12 (stereo not given) -0.26%
COc1ccc(/C=N/NC(=O)CSc2ccccn2)cc1OC 10.6%
COc1cc(/C=N/NC(=O)CSc2ccccn2)ccc1OC(C)C 14.9%
CCCOc1ccc(/C=N/NC(=O)CSc2ccccn2)cc1OC 3.28%
CN(C)c1ccc(/C=N/NC(=O)CSc2ccccn2)cc1 25.6%
CCN(C(=O)CN1C(=S)NC(C)(C)CC1C)c1ccc(C)c(C)c1 (stereo not given) 6.37%
O=C(CSc1nnc(NC(=O)c2c(F)cccc2F)s1)Nc1ccccc1F 11.2%
CCCOc1ccccc1N1C(=O)CC(N(O)c2ccccc2)C1=O (stereo not given) 20.6%
CCNc1nc(NCC)nc(NC(N)=S)n1 1.3%
Cc1cc(C)c2nncn2n1 11.8%
O=C(O)Cc1c[nH]c2ccccc12 10.4%
NC(=O)Cc1c[nH]c2cccc(O)c12 30.1%
CCOC(=O)c1ccc2c(c1)C1C=CCC1C(C(=O)OCC)N2 (stereo not given) 12.4%
O=C(O)C1Nc2c(Cl)cc(Cl)c(Cl)c2C2C=CCC12 (stereo not given) 31%
Cc1cc(C)c2c(c1)NC(c1cc3c(cc1Br)OCO3)C1CC=CC21 (stereo not given) 9.15%
CCOC(=O)C1Nc2ccc(OC(F)(F)F)cc2C2C=CCC12 (stereo not given) 19.1%
CCOC(=O)C1Nc2ccc(C(=O)O)cc2C2C=CCC12 (stereo not given) 16.5%
Cc1ccc2c(c1)C1C=CCC1C(C(=O)NCCCN1CCOCC1)N2 (stereo not given) 12.6%
CCOC(=O)C1Nc2ccc(C)cc2C2C=CCC12 (stereo not given) 8.94%
O=C(NC1CC1)C1Nc2ccc(OC(F)(F)F)cc2C2C=CCC12 (stereo not given) 6.67%

From PubChem BioAssay AID1903 (Southern Research Specialized Biocontainment Screening …, 2009)
